Measurements reported in PubChem BioAssay (NCATS).
Inconclusive results are not listed. Active and inactive are the calls of the source. The call rests on the fitted dose curve; in most records, active means well fitted inhibition curve with a large enough effect; inconclusive means small, poorly fitted or top-dose-only effect; inactive means flat fitted curve, though single readings scatter.

What was measured:
Test in all cases: Cytotoxic Profiling of Annotated Libraries Using Quantitative High-Throughput Screening (AID 1296008); further: nearly all actives have a fitted effect of over 60% in size
Settings in all cases: Five cell lines viability, CellTiter-Glo ATP luminescence, 48-72 h; max response: active compounds read low
CRL-7250 = normal cell line; tested on: CRL-7250
In short: (§1)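 Cells exposed to compounds for 48 or 72 hr at 37 degrees Celsius. Viability read as ATP-coupled luminescence with CellTiter-Glo after 10 min at room temperature.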

HEK293 = tested on: HEK293
In short: as §1

HaCat = tested on: HaCat
In short: as §1

Measured: max response
On the % scale 0 is the no-effect control and ±100 the full control effect.

O=C(C1CCCCC1)N1CC(=O)N2CCCc3ccccc3C2C1 (stereo unspecified)
inactive: all assays above

c1ccc2c(c1)CCc1ccccc1N2
inactive: CRL-7250 | HEK293 | HaCat -8.39%

O=C(CCCl)NCc1ccccc1
inactive: CRL-7250 -8.2% | HEK293 -4.62% | HaCat

O=C(O)c1cn(C2CC2)c2cc(Cl)c(F)cc2c1=O
inactive: CRL-7250 | HEK293 -5.06% | HaCat

O=C(O)Cn1cnnn1
inactive: CRL-7250 -0.376% | HEK293 | HaCat 1.64%

NC(=O)NS(=O)(=O)c1ccc(Cl)cc1
inactive: CRL-7250 | HEK293 -19.3% | HaCat 0.84%

COc1cc(OC)nc(O[C@H](C(=O)O)C(OC)(c2ccccc2)c2ccccc2)n1
inactive: CRL-7250 3.73% | HEK293 | HaCat
